# According to PubChem BioAssay (EPA / NIEHS):
# “And” between values parts separate entries of the source, which are not always exact repeats. Identical values can stand only once. More than one record can exist for a structure, and the calls need not agree. The source made the active and inactive calls. How the source made its calls: active means hit-call score of the fitted dose curve at least 0.9, where 1 is the maximum; inactive means score below 0.9.
# Read-out: Monocyte Chemoattractant Protein-1 (MCP1), CCL2 (gene 6347)
# Assay: BSK_4H_MCP1: BioMAP Diversity Plus: 4H Assay for Monocyte Chemoattractant Protein-1 (MCP1) Biomarker Activity (AID 2283018)
# Conditions: primary human endothelial cells (HUVEC); actives raise or lower the signal
# Method: BSK_4H is a cell-based, multiplexed-readout assay that uses umbilical vein endothelium, a human vascular primary cell, with measurements taken at 24 hours after chemical dosing in a 96-well plate.BSK_4H_MCP1 is an assay component measured in the BSK_4H assay. It measures MCP-1 antibody related to regulation of gene expression using ELISA technology.Data from the assay component BSK_4H_MCP1 was analyzed into 1 assay endpoint. This assay endpoint, BSK_4H_MCP1, was analyzed with bidirectional fitting relative to DMSO as the negative control and baseline of activity. Using a type of binding reporter, gain or loss-of-signal activity can be used to understand changes in the signaling as they relate to the gene CCL2. Furthermore, this assay endpoint can be referred to as a primary readout, because this assay has produced multiple assay endpoints where this one serves a signaling function. To generalize the intended target to other relatable targets, this assay endpoint is annotated to the cytokine intended target family, where the subfamily is chemotactic factor.
# The levels of cell surface (or secreted, indicated by the prefix "s") biomarker endpoints were measured by ELISA. Overt cytotoxicity to cells in confluent adherent cultures (all systems other than the BT system) was assessed by measuring total protein levels using sulforhodamine B (SRB) staining in parallel cultures at the time of biomarker measurements, indicated as SRB endpoints. For proliferation assays for adherent cell types, individual cell types are cultured at sub-confluence and relative cell numbers quantified by SRB staining at time points optimized for each system (48 h: 3C and CASM3C systems; 72 h: BT and HDF3CGF systems; 96 h: SAg system). SRB was performed by staining cells with 0.1% SRB after fixation with 10% TCA and reading wells at 560 nm.Viability and proliferation of PBMC (T cells) was quantified by Alamar Blue reduction for the SAg and BT systems. For PBMC viability (referred to as PBMC Cytotoxicity within the assay endpoint names), cells were plated (75,000/well in a 96-well plate) and then chemical samples added for 1 h before addition of activators, SEB and TSST-1 (20 ng/mL final concentration each). Cells were incubated for 90 h. Then, Alamar Blue (20 uL/well) (Invitrogen, Cat DAL1100) was added for 6 h, and the plates were read with a fluorescence microplate reader at 546/580 nm (excitation/emission). For PBMC proliferation, cells were plated and activated as above but incubated for only 16 h prior to addition of Alamar Blue. Plates were read after 6 h.
SMILES,outcome,AC50
[Cd+2].[Cl-].[Cl-],inactive,–
COC(C)(C)CCC[C@H](C)C/C=C/C(C)=C/C(=O)OC(C)C,–,29.8 µM (active)
O=C(O)CCCc1ccc(N(CCCl)CCCl)cc1,inactive,–
O=c1[nH]c(Cl)c(Cl)cc1Cl,inactive,–
CC1(C)[C@H](C(=O)O[C@H](C#N)c2cccc(Oc3ccccc3)c2)[C@@H]1C=C(Br)Br,inactive,0.252 µM (active)
CCc1cc(C)cc(CC)c1-c1c(OC(=O)C(C)(C)C)n2n(c1=O)CCOCC2,inactive,–
CC(C)(c1cc(Cl)c(O)c(Cl)c1)c1cc(Cl)c(O)c(Cl)c1,–,20 µM (active)
CC(C)(C)C(=O)CCl,inactive,–
CC(C)(C)C(O)C(Oc1ccc(-c2ccccc2)cc1)n1cncn1 (stereo not given),–,31.8 µM (active)
CCCCCCCCCCCC#N,–,20.6 µM (active)
O=C1C=CC(=O)C=C1,inactive,33.4 µM (active)
CC(=O)/C=C/c1ccccc1,inactive,–
O=P1(NCCCl)OCCCN1CCCl (stereo not given),inactive,–
CCCOC(=O)c1ccccc1C(=O)OCCC,inactive,–
Oc1cc(Cl)ccc1Cl,inactive,–
CC(C)COP(=O)(OCC(C)C)OCC(C)C,inactive,–
O=C1C(Cl)=C(Cl)C(=O)C(Cl)=C1Cl,–,12.3 µM (active)
c1ccc(Nc2ccc3ccccc3c2)cc1,–,30.7 µM (active)
Cc1ccc(OP(=O)(Oc2ccc(C)cc2)Oc2ccc(C)cc2)cc1 (tested in a mixture with another compound),–,2.31 µM (active)

SMILES,outcome,AC50
O=S(=O)(c1ccccc1)c1ccccc1,inactive,–
O=[N+]([O-])C=Cc1ccccc1,–,8.93 µM (active)
COCC(=O)N(c1c(C)cccc1C)N1CCOC1=O,inactive,–
O=C(CCl)c1ccccc1,–,5.41 µM (active)
Clc1ccc(-c2ccccc2)cc1,–,27.5 µM (active)
CNC(=O)Oc1cc(C)c(SC)c(C)c1,inactive,–
Oc1ccc(C2(c3ccc(O)cc3)c3ccccc3-c3ccccc32)cc1,–,13.2 µM (active) and 11.4 µM (active)
C=CC(=O)OCC(CC)CCCC (stereo not given),inactive,–
CC(C)CCCCCCCOC(=O)c1ccccc1C(=O)OCCCCCCCC(C)C,inactive,–
COc1ccc(CO)cc1,inactive,–
CCC(C)c1cc([N+](=O)[O-])cc([N+](=O)[O-])c1OC(=O)C=C(C)C (stereo not given),–,5.34 µM (active)
N#CCCCCC#N,inactive,–
O=[N+]([O-])c1ccc(Cl)cc1,inactive,–
CCCC[N+](CCCC)(CCCC)CCCC,inactive,–
O=[N+]([O-])O,inactive,–
Nc1ccc(-c2ccc(N)c(N)c2)cc1N,–,20 µM (active)
O=c1c2ccccc2c(=O)c2c1cc(Cl)c1[nH]c3c([nH]c12)c(Cl)cc1c(=O)c2ccccc2c(=O)c13,inactive,–
CC(C)CCCCCCCOP(=O)(Oc1ccccc1)Oc1ccccc1,–,4.92 µM (active)
C=CCN(CC=C)C(=O)C(Cl)Cl,inactive,–
